Measurements reported in PubChem BioAssay (NCI).
This is part of a sample that, as a whole, favours compounds with a hit. Of some 83,000 tested, about 20% had one in any assay.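 Method: cells in 96-well plates; compound added at one concentration; 48 h incubation; percent growth measured; values under 10 scored active.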 The source made the active and inactive calls.

What was measured:
Test in all cases: NCI-60 one-dose screen, 48 h (100 = growth as untreated, 0 = no growth, -100 = all killed)
Details in all cases: 10 µM unless noted
[1] = test system: NCI-H23 lung
[2] = test system: NCI-H226 lung
[3] = test system: NCI-H322M lung
[4] = test system: HOP-62 NSCLC
[5] = test system: NCI-H460 lung
[6] = test system: HOP-92 NSCLC
[7] = test system: NCI-H522 lung
[8] = test system: A549/ATCC NSCLC
[9] = test system: COLO 205 colon
[10] = test system: DU-145 prostate
[11] = test system: K-562 leukemia
[12] = test system: MALME-3M melanoma
[13] = test system: MDA-MB-231 breast
[14] = test system: RXF 393 renal
[15] = test system: SF-268 CNS
[16] = test system: SF-295 CNS
[17] = test system: SF-539 CNS
[18] = test system: UACC-257 melanoma
[19] = test system: M14 melanoma
[20] = test system: 786-0 renal

Measured: growth

O=C(Cn1c[n+](CC(=O)c2ccc([N+](=O)[O-])cc2)c2ccccc21)Nc1cccc2cccnc12
inactive: [1] 50.9% | [2] 80.7% | [3] 96% | [4] 95.5% | [5] 77.7% | [6] 28% | [7] 47.1% | [8] 14.3% | [9] 23.9% | [10] 85.1% | [11] 38.2% | [12] 81.4% | [13] 50.5% | [14] 97.6% | [15] 65.1% | [16] 101% | [17] 87.8% | [18] 48.6% | [19] 78.4%

N#C/C(=C\c1ccc([N+](=O)[O-])s1)c1nc2cc(Cl)ccc2s1
active: [1] 2.73% | [2] -74.1% | [5] 6.38% | [6] -37.8% | [7] -35.9% | [9] -26.6% | [11] 1.75% | [12] -57.1% | [13] -47.2% | [14] 6.88% | [17] -35% | [19] -78.1%
inactive: [3] 99.3% | [4] 12.6% | [8] 25.1% | [10] 57.4% | [15] 27.9% | [16] 91.7% | [18] 55.6%

CCOC(=O)c1cc(C#N)n2ccc3ccccc3c12
inactive: [1] 94.7% | [2] 97.5% | [3] 98.1% | [4] 105% | [5] 100% | [6] 93.5% | [7] 92.2% | [8] 98.8% | [9] 112% | [10] 103% | [11] 106% | [12] 104% | [13] 102% | [14] 98.9% | [15] 94.2% | [16] 96.5% | [17] 98.7% | [18] 104% | [19] 108%

N#CC1C(C#N)C(C(=O)c2ccc(Br)cc2)N2c3ccccc3C=CC12 (stereo not drawn)
active: [9] 3.37%
inactive: [1] 79.2% | [2] 64.7% | [3] 93.4% | [4] 75.1% | [5] 96.2% | [6] 55.5% | [7] 78.6% | [8] 65.8% | [10] 91.9% | [11] 24.4% | [12] 67.3% | [13] 57.6% | [14] 74.5% | [15] 78.5% | [16] 89.1% | [17] 89.3% | [18] 98.9% | [19] 75.3%

COc1ccc2c(c1)C(=O)CC(c1ccccc1OC)O2 (stereo not drawn)
inactive: [1] 86.9% | [2] 93.8% | [4] 92.6% | [5] 100% | [6] 94.3% | [7] 93% | [8] 96% | [20] 104% | [9] 109% | [10] 103% | [11] 101% | [12] 102% | [13] 86.8% | [14] 106% | [15] 96.6% | [16] 101% | [17] 96.6% | [18] 101%

C/C=C(\C)C(=O)NC1=CC[C@@]2(C)C(=CCC3C2CC[C@@]2(C)C3CC[C@@H]2C(C)N(C)C)C1=O (stereo partly drawn)
active: [9] -8.4% | [12] -42.9% | [17] -49% | [18] 2.46% | [19] -32.1%
inactive: [1] 39.2% | [2] 89.6% | [3] 36.9% | [4] 46.4% | [5] 17.4% | [6] 40.6% | [7] 77.9% | [8] 60.8% | [20] 44.2% | [10] 64.6% | [13] 34.8% | [14] 10.7% | [15] 10.4% | [16] 31.7%

CCOC(=O)c1cc(C(=O)c2ccc(OC)cc2)n2ccc(/C=C/c3cc[n+](CC(=O)c4ccc(OC)cc4)cc3)cc12
active: [11] -15.2%
inactive: [1] 83.6% | [2] 90.7% | [3] 86.3% | [4] 81.1% | [5] 75.1% | [6] 50.1% | [7] 57.1% | [8] 52.2% | [9] 65.3% | [10] 75% | [12] 92.1% | [13] 72.1% | [14] 99.9% | [15] 94.5% | [16] 104% | [17] 92.9% | [18] 111% | [19] 75.4%

CCOC(=O)c1cc(C(=O)c2cc(OC)cc(OC)c2)n2ccc3ccccc3c12
inactive: [1] 81.5% | [2] 91.8% | [3] 91.1% | [4] 70.7% | [5] 101% | [6] 111% | [7] 83.3% | [8] 77.9% | [9] 115% | [10] 100% | [11] 98.7% | [12] 99.1% | [13] 80.1% | [14] 61.5% | [15] 78.1% | [16] 94.9% | [17] 74.1% | [18] 93.4% | [19] 105%

N#C/C(=C\c1ccc(C(F)(F)F)cc1)c1cc2ccccc2[nH]1
inactive: [1] 98.1% | [2] 101% | [3] 100% | [4] 99.8% | [5] 97.7% | [6] 119% | [7] 84.5% | [8] 100% | [9] 113% | [10] 105% | [11] 90.3% | [12] 103% | [13] 92.7% | [14] 113% | [15] 99.4% | [16] 99.8% | [17] 107% | [18] 104% | [19] 108%

Nc1ccccc1NC(=O)c1ccc(-n2nc(-c3ccccc3)c3ccccc32)cc1
inactive: [1] 89.1% | [2] 64.7% | [3] 83.5% | [4] 84.7% | [5] 79.3% | [6] 78.9% | [7] 25% | [8] 74.5% | [9] 117% | [10] 87.2% | [11] 43.7% | [12] 68.9% | [13] 42.9% | [14] 88.7% | [15] 68.2% | [16] 90.7% | [17] 48.8% | [18] 86.2% | [19] 88.9%

O=C(C[n+]1cccc2ccccc21)c1ccc(O)c(O)c1
active: [19] -83.4%
inactive: [1] 78.5% | [2] 62.1% | [3] 93.5% | [4] 102% | [5] 92.6% | [6] 73.2% | [7] 20.9% | [8] 84.4% | [9] 56.4% | [10] 84.8% | [11] 28.5% | [12] 53.9% | [13] 59.1% | [14] 49.6% | [15] 84.7% | [16] 105% | [17] 91.2% | [18] 78.1%

CCN(CC)CCOc1ccc(NC(=O)C(C(C)C)N2C(=O)/C(=C/c3ccc(Br)cc3)SC2=S)cc1 (stereo not drawn)
inactive: [1] 94.6% | [2] 90% | [3] 99.8% | [4] 104% | [5] 16.2% | [6] 78.8% | [7] 96.3% | [8] 16.6% | [9] 92.1% | [10] 73% | [13] 50.7% | [14] 71.6% | [15] 76.6% | [16] 101% | [17] 88.2% | [18] 93.5% | [19] 75.8%
active: [11] -64.8% | [12] -34.4%

C#Cc1cccc(NC(=O)Nc2cccc(NC(=O)CCl)c2)c1
inactive: [3] 88.9% [8.25 µM] | [4] 36.1% [8.25 µM] | [8] 56.8% [8.25 µM] | [10] 44.4% [8.25 µM] | [16] 45% [8.25 µM] | [18] 48.7% [8.25 µM]
active: [1] -82.8% [8.25 µM] | [2] -12.1% [8.25 µM] | [5] -32.2% [8.25 µM] | [6] -53.1% [8.25 µM] | [7] -37.5% [8.25 µM] | [20] -65.1% [8.25 µM] | [9] -51.3% [8.25 µM] | [12] -50.2% [8.25 µM] | [13] -61% [8.25 µM] | [14] -48.7% [8.25 µM] | [15] -2.2% [8.25 µM] | [17] -95.2% [8.25 µM] | [19] 6.26% [8.25 µM]

CC(C)N1C(=O)/C(=C2\SC(=S)N(C(C)C)C2=O)SC1=S
inactive: [1] 94% | [2] 101% | [3] 94% | [4] 95.5% | [5] 101% | [6] 72.3% | [7] 90.6% | [8] 93.8% | [9] 110% | [10] 93.6% | [11] 93% | [12] 82.6% | [13] 81% | [14] 104% | [15] 94.5% | [16] 101% | [17] 85.1% | [18] 95.8% | [19] 95%

Cn1c(N2NC(=O)C(N=Nc3ccc(S(N)(=O)=O)cc3)C2=O)nc(-c2ccco2)c(C#N)c1=O (stereo not drawn)
inactive: [1] 70% | [2] 94.9% | [3] 107% | [4] 96.4% | [5] 103% | [6] 32.3% | [8] 109% | [20] 100% | [9] 77.1% | [10] 95.7% | [12] 74.7% | [13] 93.8% | [15] 98.8% | [16] 123% | [17] 96.7% | [18] 88.7% | [19] 91.9%
active: [7] -40.5% | [14] -3.8%

CCOC(=O)C1=C(CCl)NC(=O)NC1c1ccc2c(c1)OCO2 (stereo not drawn)
inactive: [1] 48.3% | [2] 88.5% | [3] 88.1% | [4] 53.8% | [5] 76.9% | [6] 60.1% | [8] 66.1% | [20] 43.2% | [9] 75.6% | [10] 36.6% | [12] 18.5% | [13] 39.4% | [14] 39.1% | [15] 66.9% | [16] 71.1% | [17] 16.5% | [18] 67.2% | [19] 32.3%
active: [7] -42.3%
